Rows were chosen to be rich in hits. Some 3.8% of all compounds tested hit in one or more screens of this group.
esBAF inh: SWI/SNF esBAF complex inhibition | mouse ES cells, Bmi1-luciferase knock-in reporter, 24 h; 100% = twice the neutral-well signal | reporter increase, % at 12.5 µM | hit rate 2% among 350,000 | AID 602393; in the data active means activation above about 40%; inconclusive means no clear call, values can overlap the other calls;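 further: a rise in the Bmi1 reporter signal indicates esBAF inhibition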
HSF-1 act: increases HSF-1 driven luciferase reporter signal; NIH3T3-HGL HSF-1 luciferase reporter, MG132, 8 h; 100% = twice DMSO control signal; activation, % at 9 µM; hit rate 1.7% among 300,000; AID 504408;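 active means mean replicate activation of at least 50% with a set share of replicates each reaching 50%; inconclusive means only one of those two conditions met; inactive means mean below 50% and too few replicates reaching it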
Wnt bcat act: activators of Wnt/beta-catenin signaling; Wnt/beta-catenin reporter cell assay, activator, plate reader; activation, % at 9.35 µM; hit rate 1.2% among 300,000; in the data active means activation above about 30%, passing the limit was not always enough; inconclusive means no clear call, values can overlap the other calls
HSF1 inh: HSF1 inhibition; NIH3T3-HGL HSE-luciferase, MG132-induced, luminescence 8 h; active compounds read low; activity change, negative = inhibition, % at 7.5 µM (by protocol); AID 2098; hit rate 0.77% among 300,000;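 active means more than half of replicate wells show activity change below -50%, luminescence cut by over half; inconclusive means some wells, but at most half, below -50%; inactive means no replicate well below -50%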;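 further: luciferase reports HSF-1 transcriptional activity via heat shock element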
MITF TRPM1 HTS: MITF TRPM1 promoter activation in melanoma cells | AID 588334 | SK-MEL-5 TRPM1-promoter luciferase, 24 h; % of positive control, neutral wells = 0 | activation, % at 12.5 µM | hit rate 0.75% among 300,000;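 active means mean activation of at least 80% with every replicate also reaching 80%; inconclusive means mean reaches 80% but some replicate falls short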
Hits are given with their value; 0 = inactive; ? = inconclusive; - = no result shown.

SMILES | esBAF inh | HSF-1 act | Wnt bcat act | HSF1 inh | MITF TRPM1 HTS
O=C(Nc1nc(-c2ccc(Cl)cc2)cs1)C1=COCCO1 | - | 0 | 0 | 0 | 99
Cc1cc(CN(C)C(=O)c2cc(COc3ccc(C)c(C)c3)on2)on1 | ? | 0 | 0 | 0 | ?
O=C(Nc1ccc(N2CCCC2)c(Cl)c1)c1ccc(Br)o1 | 76 | 0 | - | 0 | 0
Cc1ccc(NC(=O)c2noc3c2CCC3)cc1C | - | 0 | 33 | 0 | 0
COc1ccc(C(=O)Nn2c(SCC(=O)NCc3ccco3)nc3ccccc3c2=O)cc1 | - | 0 | - | -75 | 0
CC(=O)Nc1ccc(Oc2ccc(-c3noc(C)n3)cc2)cc1 | 0 | 0 | - | 0 | 0
COc1ccc(S(=O)(=O)Nc2ccc3c(c2)CC(=O)N([C@@H](C)CO)C[C@H](C)[C@@H](CN(C)S(C)(=O)=O)O3)cc1 | 0 | - | - | - | -
Cc1cc(C)nc(Nc2ccc(C)c([N+](=O)[O-])c2)n1 | 49 | 0 | 0 | 0 | 0
Cc1ccc(NC(=S)NCCc2ccccc2)nc1 | - | 0 | 0 | 0 | 84.3
COc1ccc(NC(=O)N(C)C[C@@H]2Oc3ccc(NS(=O)(=O)c4ccc(F)cc4)cc3CC(=O)N([C@@H](C)CO)C[C@@H]2C)cc1 | 0 | - | - | - | -
COCCNC(=O)c1cc2c(-c3ccccc3F)nn(C)c2s1 | 0 | 0 | - | 0 | 0
Oc1oc(-c2ccc(Br)cc2)nc1/C=N/c1ccccn1 | - | 0 | 37 | 0 | 0
Cc1cc(C)cc(NC(=O)CCc2c(C)nn(-c3ccc(N4CCCCC4)nn3)c2C)c1 | 68 | 0 | 0 | 0 | ?
O=[N+]([O-])c1ccc2nc(-c3ccc(Cl)cc3)n(OCc3ccccc3)c2c1 | 68 | 0 | 65 | 0 | -
O=C(CCc1ccccc1)Nc1ccc(F)cc1F | 66 | - | 0 | - | 0
CCN(CC)C(=O)CSc1ncnc2sc(-c3ccccc3)cc12 | 63 | 0 | - | 0 | -
COc1cccc(Nc2ncnc3ccccc23)c1 | 58 | 0 | - | 0 | ?
CCC(=O)N1C[C@@H](C)[C@@H](OC)CN(C)C(=O)c2cc(NS(C)(=O)=O)ccc2OC[C@@H]1C | 0 | - | - | - | -
CCn1c(SCC(=O)NCc2ccco2)nc2ccccc2c1=O | - | 0 | 0 | 0 | 0
Cc1ccc(-n2c(C)cc(C(=O)COC(=O)c3c(C)noc3C)c2C)cc1 | 0 | 0 | 51 | 0 | 0
C[C@@H]1CN([C@@H](C)CO)C(=O)c2cc(NS(=O)(=O)c3ccc(Cl)cc3)ccc2O[C@@H](C)CCCCO[C@@H]1CN(C)C(=O)c1ccccc1 | 0 | - | - | - | -
COc1ccc(C2=CN(Cc3ccccc3)C(c3ccccc3)CC2=O)cc1 (stereo not given) | 0 | - | 0 | - | 100
CCN1C(=S)SC(=O)C1=C1C=C(C)OC(C)=C1 | - | 0 | - | 0 | 91
Cc1cnc(C(=O)Nc2ccc(C)c(S(=O)(=O)N(C)C)c2)cn1 | - | 0 | 0 | 0 | 0
CNc1ccccc1C(=O)OCC(=O)c1ccccc1 | 58.6 | 0 | - | 0 | 0
SMILES | esBAF inh | HSF-1 act | Wnt bcat act | HSF1 inh | MITF TRPM1 HTS
CCOC(=O)C1(C)C=C(Nc2cccc(OC)c2)C(=O)N1c1ccccc1 (stereo not given) | - | 0 | 43 | 0 | -
Cc1nc2sc(C(=O)Nc3ccccc3)c(N)c2c(C)c1[N+](=O)[O-] | - | 0 | 36 | 0 | 0
N/C(CS(=O)(=O)c1ccccn1)=N\OC(=O)c1ccc(Cl)cc1 | - | 0 | 0 | 0 | -
COc1ccc(-c2cnc3c(c2)C(=O)N([C@@H](C)CO)C[C@@H](C)[C@H](CN(C)C(=O)Cc2ccncc2)O3)cc1 | 0 | - | - | - | -
CCCC(=O)Nc1ccc2c(c1)C(=O)N(C)[C@H]1CC[C@H](CC(=O)Nc3cn(C)nc3C)O[C@H]1CO2 | 0 | - | - | - | -
Fc1cccc2sc(Nc3nc4cc5c(cc4s3)OCCO5)nc12 | - | 0 | 0 | 0 | 0
Cc1noc(C)c1S(=O)(=O)Nc1ccc2c(c1)C(=O)N([C@@H](C)CO)C[C@@H](C)[C@H](CN(C)C(=O)Nc1ccc3c(c1)OCO3)OCCCC[C@@H](C)O2 | 0 | - | - | - | -
O=C(Cn1cnc2c(nnn2-c2ccccc2)c1=O)N1CCOCC1 | 0 | 0 | 0 | 0 | 0
CCOc1ccc(C(=O)NC2CCCCCCC2)cc1 | - | 0 | 42 | 0 | 0
C[C@H](CO)N1C[C@H](C)[C@H](CN(C)C(=O)CN2CCOCC2)Oc2ncc(C3=CCCC3)cc2C1=O | 0 | - | - | - | -
C[C@@H]1CN([C@@H](C)CO)C(=O)c2ccccc2-c2ccccc2CO[C@H]1CN(C)S(=O)(=O)c1ccsc1 | 0 | - | - | - | -
COc1ccc(Br)c(C(=O)Nc2nc3ccccc3[nH]2)c1 | 49 | 0 | 0 | 0 | 92
CC(=O)N[C@@H]1CC[C@H](CC(=O)NCC2CCCCC2)O[C@H]1CO | 0 | - | - | - | -
C[C@H]1CN([C@@H](C)CO)C(=O)Cc2cc(NC(=O)NC3CCCCC3)ccc2O[C@@H]1CN(C)C(=O)Nc1ccc(C(F)(F)F)cc1 | 0 | - | - | - | -
CCC(=O)Nc1ccc2oc(-c3cccnc3)nc2c1 | - | 0 | 0 | 0 | ?

Assay outcomes from PubChem BioAssay.
